In the library only some 9.3% were active in any assay of this set; here they are far more common.
HCMV inh: blocks human cytomegalovirus replication. 410,000 compounds, 4.5% hits. HFF cells, HCMV-luciferase reporter, 72 h; stronger effect = lower value. activity change, negative = inhibition, % at 57.5 µM; in the data active = activity change below about -60%; inconclusive = no clear call, values can overlap the other calls; inactive = above about -39%
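Inhibition of viral replication was scored as loss of reporter luminescence in HFFs infected with HCMV-luciferase (MOI 1 PFU/cell) for 72 h; compounds tested at 2 doses, normalized to buffer and Salinomycin controls.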
VACV Venus inh: vaccinia inhibition (Venus reporter); AID 720580; Vaccinia virus Venus reporter expression, fluorescence; Potency, µM (doses to about 36.5 µM), inactives show at the top dose activity change, negative = inhibition, actives largely listed as inhibitors; 330,000 compounds, 0.46% hits; calls by dose curve; tested in A549 cells; note: potency is the fitted concentration of half-maximal effect; nearly all actives have a fitted effect of over 30% in size
VACV mCherry inh: inhibitors of vaccinia virus infection (mCherry reporter signal) | Vaccinia virus mCherry reporter infection, fluorescence | Potency, µM (titrated, usually from 36.5 µM), without a hit: at the top dose activity change, negative = inhibition, most hits filed as inhibitors | 310,000 compounds, 0.63% hits; calls by dose curve; tested in A549 cells; note: potency is the fitted concentration of half-maximal effect; nearly all actives have a fitted effect of over 35% in size
FMDV inh: blocks foot and mouth disease virus | 410,000 compounds, 1.2% hits | AID 1159524 | FMDV antiviral cell-based qHTS | Potency, µM (titrated, usually from 57.9 µM), for the others: top-dose activity change, negative = inhibition, actives largely listed as inhibitors; calls by dose curve; tested in HEK293T cells; note: read-out not given here; potency is the fitted concentration of half-maximal effect; nearly all actives have a fitted effect of over 45% in size
Sm TGR inh: S. mansoni TGR enzyme inhibition | Potency, µM (highest dose often 114 µM), without a hit: top-dose activity change, negative = inhibition, hits mostly inhibitors | AID 485364 | Q962Y6 | 360,000 compounds, 3% hits | purified TGR, DTNB reduction, TNB absorbance 405 nm; note: potency is the fitted concentration of half-maximal effect; nearly all actives have a fitted effect of over 60% in size
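First, TGR (20 nM dispensed) and NADPH were mixed with compound. Second, a 15 min room-temperature incubation followed. Third, further NADPH and then DTNB were added to start the reaction. Finally, TNB absorbance was monitored kinetically.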
HCV inh: blocks hepatitis C virus; 340,000 compounds, 3.4% hits; Huh7.5.1 HCVcc-Cre infection, luciferase reporter, 44 h; Potency, µM (highest dose often 41.8 µM), inactives show at the highest dose activity change, negative = inhibition, usual class: inhibitors; note: potency is the fitted concentration of half-maximal effect
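HCVcc-Cre virus at an moi near 0.5 was added right after compound to cells cultured 4 h from seeding (1,000 cells/well). Luciferase activity was determined 44 h later, 15 min after substrate addition at RT.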
* = called active by the depositor; i = inactive; u = inconclusive; x = no result given; [ ] = dose if it differs, or a comment. Unless noted, calls come from the whole dose curve; as a rule, active = well fitted curve in the direction sought with a large enough effect; inconclusive = small, poorly fitted or top-dose-only effect, or another doubt; inactive = no such curve, though single readings can be large; an effect the other way counts as inactive or inconclusive. % is set by controls: 0 for no effect and ±100 for the full control effect.

SMILES | HCMV inh | VACV Venus inh | VACV mCherry inh | FMDV inh | Sm TGR inh | HCV inh
Cc1cc(O)cc(O)c1/C=N/NC(=O)c1ccc2c(c1)OCCO2 | -100* | u | 2µM* | -16% | x | x
CC(=O)Nc1ccc(S(=O)(=O)Nc2ccc(=O)n(Cc3ccc(Cl)c(Cl)c3)c2)cc1 | -34 | x | x | 22% | 8% | 6%
Cc1ccc2nc(-c3ccncc3)c(Nc3ccccc3C)n2c1 | u | -23% | -21% | -24% | -4% | x
O=C(O)CCCCCNC(=O)/C(=C\c1ccco1)NC(=O)c1ccco1 | -5 | x | x | -11% | 100µM* | 9%
CCN1CCN(c2nc3c(C)cccn3c(=O)c2/C=C(\C#N)C(=O)NC)CC1 | -72* | -14% | -12% | -8% | 5% | 7%
O=S(=O)(NCc1cccnc1)c1ccc(Br)c2ccccc12 | -63* | -13% | -7% | 29% | -5% | -24%
COc1ccc(CNC(=O)C2CCCN(Cc3nc(-c4cccc(C)c4)oc3C)C2)cc1 (configuration not stated) | 0 | x | x | 25µM* | -7% | u
COC(=O)[C@]1(Cc2ccccc2)N[C@H](c2ccc(-c3ccc(Cl)c(Cl)c3)cc2)[C@@H]2C(=O)N(C)C(=O)[C@@H]21 | 33 | -24% | -6% | u | u | u
CN(Cc1cccc(Cl)c1Cl)c1ccc(S(=O)(=O)N2CCCCC2)cc1[N+](=O)[O-] | u | -15% | 0% | 0% | -7% | 11µM*
COc1cccc(NC(=O)N(C)C[C@H]2Oc3cc(C#Cc4ccncc4)ccc3S(=O)(=O)N([C@H](C)CO)C[C@H]2C)c1 | -109* | u | u | 91% | x | x
Cc1ccccc1NC(=O)[C@H](CSCc1ccccc1)N1Cc2ccccc2C1=O | -23 | -4% | -11% | 6% | 8% | x
NS(=O)(=O)c1ccc(CCNC(=O)C2CCC(CNS(=O)(=O)c3ccc(Br)s3)CC2)cc1 (configuration not stated) | 12 | -4% | -1% | -12% | -16% | -4%
CCCOCc1ccc(O)c2ncccc12 | -104* | u | u | -18% | 28µM* | 5.6µM*
CCCCn1c(N)c(N(CCC(C)C)C(=O)COC(=O)c2ccc([N+](=O)[O-])s2)c(=O)[nH]c1=O | -95* | u | -13% | -23% | x | u
O=S(=O)(c1cccc(C(F)(F)F)c1)c1ccc(O)cn1 | -30 | -8% | -15% | -9% | x | -8%
COc1ccc(C(O)c2ncc(-c3cccc(F)c3)[nH]2)cc1F (configuration not stated) | -3 | -3% | 5% | 53% | x | x
CCn1c(C(=O)NCc2ccc(OC(C)C)cc2)cc2oc3ccccc3c21 | -79* | 6% | -9% | -15% | 3% | x
CCOc1ccc2nc(NC(=O)CSc3nc4c(c(=O)n(C)c(=O)n4C)n3C(C)C)sc2c1 | -1 | -3% | -4% | 22µM* | 0% | u
O=S(=O)(Nc1cc2nc3ccccc3nc2n1Cc1ccccc1)c1ccc(Cl)cc1 | -91* | -4% | i | 12% | -17% | u
O=C(CSc1nc(-c2cccs2)nc2ccccc12)NC1CCS(=O)(=O)C1 (configuration not stated) | 14 | x | x | 0% | -5% | 4%
CCOC(=O)Cc1csc(NC(=O)/C=C/c2ccc(Cl)cc2)n1 | u | x | x | u | 5% | 11µM*
O=C(Cc1sc(-c2ccccc2Cl)nc1-c1ccccc1)Nc1ccc(F)cc1 | -60* | 2% | x | -7% | -4% | 7.9µM*
Cc1ccc(OCC(=O)N2CCc3ccccc3C2)cc1 | 1 | x | x | 32% | 7% | 2%
O=C(Nc1nccs1)C(=O)c1c[nH]c2ccccc12 | 333 | -27% | u | 68% | -4% | 1%
CN1CCc2nc(SCc3ccc(Cl)cc3)c(C#N)c(-c3cccs3)c2C1 | -109* | -8% | -18% | -11% | x | u
SMILES | HCMV inh | VACV Venus inh | VACV mCherry inh | FMDV inh | Sm TGR inh | HCV inh
Cc1cccnc1NC(=O)c1ccc(S(=O)(=O)N2CCCCC2)cc1 | 13 | -16% | -4% | 0% | 4% | 7%
COc1ccccc1OCC(=O)/C=C1/N(C)c2ccccc2C1(C)C | 21 | -14% | -16% | u | 1% | 10µM*
CC(=O)NC(CC(C)C)C(=O)NC(Cc1ccccc1)C(=O)CCl (configuration not stated) | -11 | -18% | -7% | 28µM* | x | u
CN1CCSc2ccc(C(=O)Nc3ccc(Cl)cc3)cc21 | 25 | 3% | -2% | 73% | 2% | -26%
C=CCN1CN(S(=O)(=O)c2cccs2)c2nc3ccccc3nc21 | -10 | x | x | 39% | 32% | -14%
CCOc1ccc(CCNC(=O)C2CC(=O)N(CCc3ccccc3)C2)cc1OCC (configuration not stated) | -72* | -12% | -14% | 7% | 1% | -26%
CN(C)CCOCCOc1ccc(Cl)cc1C(C)(C)C | u | -13% | -4% | -6% | 8% | u
Cc1nnc2c(SC(C)C)nc3ccccc3n12 | -82* | x | x | -1% | 7% | u
CCn1c2ccccc2c2nnc(N3CCN(c4cccc(C)c4C)CC3)nc21 | -21 | -6% | -12% | -6% | -4% | x
COCCn1c(=NC(=O)c2ccc(S(=O)(=O)N3CCc4ccccc4C3)cc2)sc2cc(OC)ccc21 | -29 | -1% | -4% | -6% | 4% | 13µM*
CS(=O)(=O)Cc1ccc(C(=O)N2CCN(C(=O)c3cccs3)CC2)cc1 | -39 | x | x | -22% | x | -3%
CCCCOc1ccccc1C1NC(=O)NC(C)=C1C(=O)OCc1ccco1 (configuration not stated) | -32 | 36% | -25% | x | 45µM* | -19%
CC(O)(c1cccc(F)c1)c1nc(-c2ccoc2)cs1 (configuration not stated) | 19 | -9% | 18% | -13% | x | x
Cc1ccccc1NC(=O)CSc1nc2c(c(-c3ccco3)c1C#N)CCCC2 | 15 | x | x | -25% | 0% | -1%
CN(C)Cc1csc(NC(=O)Nc2ccccc2C(C)(C)C)n1 | -76* | -9% | -12% | -14% | x | x
Cc1ccc(CNC(=O)COc2ccc(C(=O)c3ccc(F)cc3)cc2)cc1 | -75* | -23% | u | -22% | -14% | 14%
COc1cc2oc(-c3ccc(O)cc3)cc(=O)c2c(O)c1OC | -110* | -20% | -5% | 34% | -10% | u
O=C(Nc1ccc(F)cc1)c1nn(-c2ccccc2)c(=O)cc1Cl | -100* | 28µM* | u | 22µM* | x | 6.3µM*
COc1cccc(-n2c(=O)c3c(C)c(C)sc3n(CC(=O)NCc3ccccc3)c2=O)c1 | -9 | -11% | -7% | -5% | 2% | x
Cc1nn(C(C)(C)C)c(C)c1/C=N/OC(=O)Nc1ccc(Cl)c(Cl)c1 | -61* | x | x | 0.32µM* | -2% | -27%
